Records with an inconclusive call do not appear. The source made the active and inactive calls. Calls come from the whole dose curve; as a rule, active = well fitted inhibition curve with a large enough effect; inconclusive = small, poorly fitted or top-dose-only effect; inactive = flat fitted curve, though single readings scatter.
Tests used:
[1] = system: CRL-7250; test: Cytotoxic Profiling of Annotated Libraries Using Quantitative High-Throughput Screening (AID 1296008); details: Five cell lines viability, CellTiter-Glo ATP luminescence, 48-72 h; hits give low values; for max response: % is set by controls: 0 for no effect and ±100 for the full control effect
Summary of the method: (§1)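 Compounds were pin-transferred onto cells and incubated 48 or 72 hr at 37 degree Celsius, 95% humidity. CellTiter-Glo was added, plates sat 10 min at room temperature, then ATP-coupled luminescence was imaged as the viability read-out.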

[2] = system: HEK293; test: as above; details: Five cell lines viability, CellTiter-Glo ATP luminescence, 48-72 h; hits give low values
Summary of the method: as §1

[3] = system: HaCat; test: as above; details: Five cell lines viability, CellTiter-Glo ATP luminescence, 48-72 h; hits give low values
Summary of the method: as §1

[4] = system: KB-3-1; test: as above; details: Five cell lines viability, CellTiter-Glo ATP luminescence, 48-72 h, hits give low values
Summary of the method: as §1

[5] = system: NIH3T3; test: as above; details: Five cell lines viability, CellTiter-Glo ATP luminescence, 48-72 h; hits give low values
Summary of the method: as §1

[6] = system: HACAT; test: qHTS assay to identify novel small-molecules to repurpose for Merkel cell carcinoma treatment (AID 1296009); details: MCC and control cell lines, CellTiter-Glo viability, 72 h; at 44.8 µM (top of the series) unless noted
Summary of the method: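 Cells exposed to NPC (8-point) and MIPE (11-point) compound dilutions for 72 hr at 37 degree celsius; viability read by CellTiter-Glo luminescence, normalized to no-cell and DMSO in-plate controls.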

Measured: max response
Note: nearly all actives have a fitted effect of over 60% in size.

CC(=O)N1C[C@H](O)C[C@H]1C(=O)O
inactive: [1] | [2] 1.84% | [3] 4.9% | [4] 8.51% | [5]

C/C=C/C(=O)N(CC)c1ccccc1C
inactive: [1] -6.75% | [2] 0.227% | [3] 0.376% | [4] 21.1% | [5] 1.85%

O=C(O)[C@@H]1[C@H]2C[C@H]3c4[nH]c5ccccc5c4CCN3C[C@@H]2CC[C@@H]1O
inactive: [1] -7.72% | [2] -7.97% | [3] 4.24% | [4] 7.03% | [5]

C/C(=C(\CCO)SS/C(CCO)=C(\C)N(C=O)Cc1cnc(C)nc1N)N(C=O)Cc1cnc(C)nc1N
inactive: [1] | [2] -0.967% | [3] | [4] -5.06% | [5] -2.04% | [6]

Cc1ccsc1/C=C/C1=NCCCN1C
inactive: [1] 3.4% | [2] -1.17% | [3] 3.54% | [4] -0.196% | [5]

NC(=O)c1ccc([N+](=O)[O-])cc1Cl
inactive: [1] 3.21% | [2] -0.167% | [3] -15.2% | [4] 1.89% | [5]

CN1C(=O)CC(c2ccccc2)C1=O (configuration not stated)
inactive: [1] 1.89% | [2] -5.41% | [3] | [4] 0.936% | [5] | [6]

C[N+](C)(C)CC(O)CC(=O)[O-] (configuration not stated)
inactive: [1] -9.06% | [2] -5.18% | [3] 4.86% | [4] -5.76% | [5]

C[N+]1(C)CCCC(OC(=O)C(O)(c2ccccc2)c2ccccc2)C1 (configuration not stated)
inactive: [1] 2.14% | [2] -3.74% | [3] | [4] -3.88% | [5] 4.37% | [6]

OCCN1C[C@H](O)[C@@H](O)[C@H](O)[C@H]1CO
inactive: [1] 0.57% | [2] | [3] -0.066% | [4] 4.48% | [5] -3.52%

COCC(=O)Nc1c(I)c(C(=O)NCC(O)CO)c(I)c(C(=O)N(C)CC(O)CO)c1I (configuration not stated)
inactive: [1] -2.09% | [2] -5.16% | [3] | [4] 11.7% | [5] 1.05% | [6]

CC1(C)S[C@@H]2[C@H](NC(=O)C(C(=O)O)c3ccccc3)C(=O)N2[C@H]1C(=O)O (some centres not stated)
inactive: [1] -9.98% | [2] | [3] -0.997% | [4] 3.76% | [5] -1.06%

CC(=O)[C@@]1(O)CC[C@H]2[C@@H]3C[C@H](C)C4=CC(=O)C=C[C@]4(C)[C@@]3(F)[C@@H](O)C[C@@]21C
inactive: [1] -3.29% | [2] | [3] 4.35% | [4] 9.43% | [5] 4.42%

CC(=O)N[C@H]1[C@H]([C@H](O)[C@H](O)CO)OC(C(=O)O)=C[C@@H]1N=C(N)N
inactive: [1] -5.6% | [2] 1.78% | [3] | [4] 6.48% | [5] | [6]

NS(=O)(=O)c1cc(C2(O)NC(=O)c3ccccc32)ccc1Cl (configuration not stated)
inactive: [1] -0.145% | [2] -4.45% | [3] 3.24% | [4] -1.8% | [5]

CC(=O)N[C@@H](CC(C)C)C(=O)O
inactive: [1] -9.67% | [2] -5.66% | [3] | [4] -12.6% | [5] -1.86% | [6]

O=C(O)C(S)C(S)C(=O)O (configuration not stated)
inactive: [1] -6.2% | [2] -7.93% | [3] 3.59% | [4] -23% | [5]

C/C=C1\[C@H]2C=C(C)C[C@]1(N)c1ccc(=O)[nH]c1C2
inactive: [1] -0.0215% | [2] | [3] 4.06% | [4] -3.64% | [5] -4.73%

CC(=O)N(CC(O)CN(C(C)=O)c1c(I)c(C(=O)NCC(O)CO)c(I)c(C(=O)NCC(O)CO)c1I)c1c(I)c(C(=O)NCC(O)CO)c(I)c(C(=O)NCC(O)CO)c1I (configuration not stated)
inactive: [1] -0.159% | [2] -0.57% | [3] -14.3% | [4] 0.0705% | [5]

CC1(C)[C@@H](OC(=O)CCC(=O)O)CC[C@]2(C)[C@H]3C(=O)C=C4[C@@H]5C[C@@](C)(C(=O)O)CC[C@]5(C)CC[C@@]4(C)[C@]3(C)CC[C@@H]12
inactive: [1] -5.85% | [2] -0.807% | [3] 2.22% | [4] -3.96% | [5]

O=C(/C=C/c1ccc(O)c(O)c1)O[C@@H]1C[C@@](OC(=O)/C=C/c2ccc(O)c(O)c2)(C(=O)O)C[C@@H](O)[C@@H]1O
inactive: [1] -6.43% | [2] -4.83% | [3] | [4] -0.0821% | [5] -0.0883% | [6]

CC1(c2ccccc2)OC(C(=O)O)=CC1=O (configuration not stated)
inactive: [1] -0.824% | [2] 1.9% | [3] | [4] 17.3% | [5] -3.39% | [6]

C[C@]1(Cn2ccnn2)[C@H](C(=O)O)N2C(=O)C[C@H]2S1(=O)=O
inactive: [1] -1.81% | [2] | [3] -19.5% | [4] 13.6% | [5] -0.883%

OC(CCN1CCCC1)(c1ccccc1)C1CCCCC1 (configuration not stated)
inactive: [1] -24% | [2] -13.4% | [3] 3.13% | [4] -9.13% | [5]

CC(C)=CCC[C@@](C)(O)[C@H]1CC=C(C)CC1
inactive: [1] 1.58% | [2] | [3] | [4] 4.77% | [5] -5.4% | [6]

CCC(C)(CN(C)C)OC(=O)c1ccccc1 (configuration not stated)
inactive: [1] -17.5% | [2] | [3] | [4] 0.865% | [5] -14.8% | [6]

O=c1[nH]c(=O)n([C@H]2C[C@H](O)[C@@H](CO)O2)cc1I
inactive: [1] | [2] -0.666% | [3] | [4] 5.94% | [5] | [6]

CCOC(=O)OC(C)OC(=O)[C@@H]1N2C(=O)[C@@H](NC(=O)[C@H](N)c3ccccc3)[C@H]2SC1(C)C (some centres not stated)
inactive: [1] -4.78% | [2] -9.36% | [3] | [4] -3.71% | [5] | [6]
